In PubChem BioAssay (NCI):
This is part of a sample that, as a whole, favours compounds with a hit. Of some 83,000 tested, about 20% had one in any assay.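 Growth was measured after 48 h exposure to one concentration of compound in 96-well plates. Values under 10 count as active.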 Unmarked numbers belong to inactive results. Activity calls are given as the source filed them.

Key:
Experiment in all cases: NCI-60 one-dose screen, 48 h (100 = growth as untreated, 0 = no growth, -100 = all killed)
Details in all cases: 10 µM unless noted
T-47D breast = tested on: T-47D breast
BT-549 breast = tested on: BT-549 breast
MDA-MB-435 melanoma = tested on: MDA-MB-435 melanoma
SW-620 colon = tested on: SW-620 colon
MCF7 breast = tested on: MCF7 breast
HCT-116 colon = tested on: HCT-116 colon
HCC-2998 colon = tested on: HCC-2998 colon
KM12 colon = tested on: KM12 colon

| SMILES | growth (T-47D breast) | growth (BT-549 breast) | growth (MDA-MB-435 melanoma) | growth (SW-620 colon) | growth (MCF7 breast) | growth (HCT-116 colon) | growth (HCC-2998 colon) | growth (KM12 colon) |
| --- | --- | --- | --- | --- | --- | --- | --- | --- |
| COc1ccc(C(=O)n2nc(-c3ccccc3)nc2N)cc1OC | 56.4% | 94.6% | 109% | 90.3% | 44.3% | 98.2% | 97.9% | 85.8% |
| CN(C)CC#Cc1ccc2ncc(C#N)c(Nc3ccc(F)c(Cl)c3)c2c1 | 44% | 51.1% | 65.3% | 57.3% | 79.4% | 40.7% | 60.3% | 79.7% |
| CC(=O)N1N=C(c2ccc(Nc3nc(Nc4ccc(F)cc4)nc(Nc4ccc(Cl)cc4)n3)cc2)CC1c1ccc(Cl)cc1 (configuration not stated) | 68.1% | 122% | 115% | 105% | 91% | 86.4% | 96.8% | 108% |
| O=C(O)c1cn(C2CC2)c2cc(N3CCN(C(=O)Nc4nc(-c5ccc(Cl)cc5)cs4)CC3)c(F)cc2c1=O | 5.75% (active) | 0.292% (active) | 9.36% (active) | 20.2% | 2.95% (active) | 14.8% | 30.6% | 8.97% (active) |
| C=C1C(=O)O[C@H]2[C@H]1CC/C(COC(=O)CCC(=O)NCCOCCOCC(=O)Nc1ccc(OC)c(C(N)=O)c1O)=C\CC[C@@]1(C)O[C@@H]21 | 87.1% | 85.9% | 97.8% | 64.2% | 74.6% | 69.5% | 112% | 102% |
| C[N+]1=C(/C=C/c2ccc(O)c3ncccc23)C(C)(C)c2ccccc21 | 23.7% | 81.2% | 59.6% | 89% | 13.7% | 10.4% | 92% | 84.4% |
| C=C1CC[C@H](C(C)C)[C@@H]2[C@H]1[C@H]1CC(=C)[C@@H](O)CC[C@@](C)(O)[C@@H]2O1 | 97.1% | 99.2% | 96.8% | 96.7% | 97% | 86.2% | 77.9% | 96.3% |
| C[C@]12CC[C@@H]3c4cc(OC(F)F)c(OS(N)(=O)=O)cc4CC[C@H]3[C@@H]1CC[C@@H]2OS(N)(=O)=O | 43.4% | 62.7% | 42.8% | 22% | 20.2% | 20.3% | 74.1% | 35.6% |
| Cc1cccc(OCC(O)CN2CCN(c3ccc(Cl)cc3)CC2)c1 (configuration not stated) | 107% | 99.6% | 111% | 104% | 87.5% | 86.7% | 110% | 106% |
| COc1ccc(/C=N/Nc2cc(=O)[nH]c3ccc(C)cc23)cc1 | 70.7% | 88.3% | 102% | 96.8% | 78.1% | 83.1% | 99.2% | 105% |
| OC(COc1ccccc1Cl)CN1CCN(c2cccc(Cl)c2)CC1 (configuration not stated) | 109% | 95.5% | 109% | 110% | 93.8% | 98.3% | 114% | 104% |
| C/C(=C(/c1ccccc1)c1ccc(N2C(=O)c3cccc4c(N5CCN(C)CC5)ccc(c34)C2=O)cc1)c1ccccc1 | 65.3% | 99.6% | 88.2% | 80.2% | 59% | 49.4% | 99.8% | 79.8% |
| O=C(N=c1oc2ccccc2cc1-c1cc2ccccc2[nH]1)Nc1ccc(Cl)cc1 | 91.1% | 90.7% | 104% | 95.5% | 83.5% | 89.2% | 99.7% | 99.2% |
| C=CCc1cc(C)ccc1NC(C(=O)NCC(=O)OC)c1ccccc1 (configuration not stated) | 77.2% | 93.7% | 101% | 117% | 89.8% | 101% | 98.7% | 99.4% |
| CCC(C)(c1cc(C(C)(C)C)c(O)c(C(C)(C)C)c1)c1cc(C(C)(C)C)c(O)c(C(C)(C)C)c1 | 84.2% | 104% | 105% | 102% | 92.5% | 99.2% | 110% | 100% |
| CN(C(=O)NCc1cccc(F)c1Cl)[C@H](COC(=O)Nc1cc2ccccc2cn1)CC(O)CO (some centres not stated) | 89% | 43.9% | 104% | 92.2% | 98.9% | 95.4% | 110% | 104% |
| CS(=O)(=O)N(c1cc(-c2ccc3ncnc(Nc4ccc(F)c(Cl)c4)c3c2)cnc1Cl)S(C)(=O)=O | -11% (active) | 22% | 43.8% | 46.3% | 12% | 45.1% | 45.1% | 67.1% |
| c1ccc2c(c1)Nc1ccncc1S2 | 95.3% | 75% | 121% | 92.5% | 100% | 82% | – | 103% |
| O=C(Nc1ccc(Br)cc1F)c1cc(Br)ccc1O | -5.16% (active) | -6.02% (active) | 3.11% (active) | 8.55% (active) | 6% (active) | 5.39% (active) | 12.4% | 3.17% (active) |
| O=c1c2cc(F)ccc2sc2c(NCCO)nc3ccccc3c12 | 93.1% | 114% | 110% | 103% | 39.4% | 105% | 116% | 105% |
| O=C1c2cccc3cccc(c23)C(=O)N1Nc1nc(N2CCOCC2)nc(N2CCN(c3ccccc3)CC2)n1 | 37.3% | 37.8% | -12.6% (active) | – | 17.9% | 31.2% | 77.6% | 48.5% |
| Nc1nn(C(=O)Nc2ccc(Cc3ccccc3)cc2)c2ccc(Cl)cc12 | 41.4% | 55.9% | 53.3% | 81.8% | 20.7% | 42.5% | 2.27% (active) | 66.2% |
| CC(=O)OC[C@H]1OC(Sc2sc(C(=O)c3ccc(Br)cc3)c(N)c2-c2nc3ccccc3s2)[C@H](OC(C)=O)[C@@H](OC(C)=O)[C@H]1OC(C)=O (some centres not stated) | 67.4% | 90.2% | 91.7% | – | 94.6% | 91.3% | 98.8% | 95.7% |
| CCOC(=O)c1c(C)nc2c(c1N)CC(=O)N2Cc1ccc(F)cc1 | 73.2% | 72.5% | 99.8% | 92.2% | 96.1% | 87.6% | 103% | 97.7% |
| Cc1ncc(C(=O)Nc2ccc(CN3CCN(C)CC3)c(C(F)(F)F)c2)cc1C#Cc1ccc(N)nc1 | 18.6% | 15.3% | -59% (active) | -2.48% (active) | 4.46% (active) | -31.3% (active) | 25.5% | 2.86% (active) |
| CCOC(=O)c1c2c(n(-c3ccc(C#N)cc3)c1-c1ccccc1)C=CCC2 | 72.6% | 97.8% | 95.3% | 96.9% | 76.4% | 66.2% | 90.5% | 91.8% |
| COc1cc2cc(Oc3ccc(NC(=O)Nc4cc(C(F)(F)F)cc(C(F)(F)F)c4)cc3)c(C)nc2cc1OCCN1CCOCC1 | 26.1% | 68.1% | 22.3% | 20.3% | 7.15% (active) | 10.3% | 38.6% | 13.3% |
| COc1ccc(-c2nn(C(=O)c3cc(OC)c(OC)c(OC)c3)c3cc(N)ccc23)cc1 | 59.9% | 21.5% | 5.29% (active) | 31.6% | 6.74% (active) | 5.15% (active) | 25.1% | 12.4% |
| C[C@H]1[C@H]2[C@H]3CC[C@@H]4[C@@]5(C)CC[C@H](O)C(C)(C)[C@@H]5CC[C@@]4(C)[C@]3(C)CC[C@]23CO[C@]1(C)[C@@H](C(=O)/C=C\c1cccnc1)C3 | 30.2% | 57.2% | 34.5% | 32.3% | 23.7% | 14.4% | 69.9% | 54.4% |
| CCCCNC(=O)Oc1ccc(/C(=C(\C)c2ccc(Cl)cc2)c2ccc(OCCN3CCCCC3)cc2)cc1 | 47% | 86.5% | 74.2% | 83.6% | 32.3% | 53.6% | 87.8% | 67.1% |
